Experimental data from PubChem BioAssay (NCATS).
“And” between values parts separate entries of the source, which are not always exact repeats. Identical values can stand only once. Results filed as inconclusive are left out. The source holds several records for some structures; these can differ, active in one and inactive in another. The source made the active and inactive calls. Unless noted, calls come from the whole dose curve; as a rule, active = well fitted curve in the direction sought with a large enough effect; inconclusive = small, poorly fitted or top-dose-only effect, or another doubt; inactive = no such curve, though single readings can be large; an effect the other way counts as inactive or inconclusive.

How the values were obtained:
[1] = NS1 protein of Zika virus - qHTS assay to identify small molecule inhibitors in human HEK 293 cells (AID 1347053); note: nearly all actives have a fitted effect of over 55% in size; note: potency is the fitted concentration of half-maximal effect
Summary of the method: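 Readout was TR-FRET using paired anti-NS1 antibodies after 24 h infection of HEK 293 cells with ZIKV MR766 (MOI = 0.5). Compound preceded virus by 1 h; reduced signal reflects lower NS1 expression.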

[2] = qHTS of pediatric cancer cell lines to identify multiple opportunities for drug repurposing: Primary screen for DAOY cells (AID 1347090); note: nearly all actives have a fitted effect of over 55% in size; note: potency is the fitted concentration of half-maximal effect
Summary of the method: (§1)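 Cell viability, CellTiter-Glo luminescence; 500-1,000 cells/well, 8- or 11-point titration, 48 h compound exposure at 37 degrees C, 5% CO2. Controls: DMSO neutral, bortezomib 2.3 µM final as positive.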

[3] = qHTS of pediatric cancer cell lines to identify multiple opportunities for drug repurposing: Primary screen for SK-N-MC cells (AID 1347093); note: potency is the fitted concentration of half-maximal effect
Summary of the method: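 Metabolically active cells were quantified by ATP-dependent luminescence (CellTiter-Glo, 15 min at room temperature) following 48 h treatment. Cells had been plated at 500-1,000 per well and settled for 5 h beforehand.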

[4] = qHTS of pediatric cancer cell lines to identify multiple opportunities for drug repurposing: Primary screen for NB-EBc1 cells (AID 1347095); note: potency is the fitted concentration of half-maximal effect
Summary of the method: (§2)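 Plated cells (500-1,000 per well, growth media) were allowed to settle for 5 hours, treated with compound dilutions for 48 hours, then lysed with CellTiter-Glo for 15 min at room temperature before luminescence reading.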

[5] = qHTS of pediatric cancer cell lines to identify multiple opportunities for drug repurposing: Primary screen for U-2 OS cells (AID 1347096); note: nearly all actives have a fitted effect of over 50% in size; note: potency is the fitted concentration of half-maximal effect
Summary of the method: (§3)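 Cells (500-1,000/well) rested 5 h, then received compounds for 48 h; metabolically active cells were measured by CellTiter-Glo luminescence. Final concentrations spanned up to 46 µM (MIPE, 11-point) or 0.59 nM-46 µM (NPC, 8-point) in primary screens, 11-point in follow-ups.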

[6] = qHTS of pediatric cancer cell lines to identify multiple opportunities for drug repurposing: Primary screen for SK-N-SH cells (AID 1347098); note: nearly all actives have a fitted effect of over 65% in size; note: potency is the fitted concentration of half-maximal effect
Summary of the method: as §3

[7] = qHTS of pediatric cancer cell lines to identify multiple opportunities for drug repurposing: Primary screen for NB1643 cells (AID 1347099); note: nearly all actives have a fitted effect of over 50% in size; note: potency is the fitted concentration of half-maximal effect
Summary of the method: as §2

[8] = P-glycoprotein substrates identified in KB-8-5-11 adenocarcinoma cell line, qHTS therapeutic library screen (AID 1346987); note: nearly all actives have a fitted effect of over 65% in size; note: potency is the fitted concentration of half-maximal effect
Summary of the method: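 Human cervical adenocarcinoma KB-8-5-11 cells, selected in colchicine to over-express P-gp and assayed without it, were exposed for 72 h to titrated compounds. An ATP-based luminescent viability signal gave AC50.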

[9] = qHTS of pediatric cancer cell lines to identify multiple opportunities for drug repurposing: Primary screen for BT-37 cells (AID 1347094); note: potency is the fitted concentration of half-maximal effect
Summary of the method: as §2

[10] = qHTS of pediatric cancer cell lines to identify multiple opportunities for drug repurposing: Primary screen for Saos-2 cells (AID 1347097); note: nearly all actives have a fitted effect of over 40% in size; note: potency is the fitted concentration of half-maximal effect
Summary of the method: as §2

[11] = qHTS of pediatric cancer cell lines to identify multiple opportunities for drug repurposing: Primary screen for TC32 cells (AID 1347089); note: nearly all actives have a fitted effect of over 60% in size; note: potency is the fitted concentration of half-maximal effect
Summary of the method: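 TC32 cells, 500-1,000/well in growth medium, compound-treated 48 h at 37 °C; viability from CellTiter-Glo luminescence. Primary screen: MIPE 11-point (0.78 nM–46 µM final), NPC 8-point (0.59 nM–46 µM final); confirmatory at 11-point dilutions.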

[12] = qHTS of pediatric cancer cell lines to identify multiple opportunities for drug repurposing: Primary screen for SJ-GBM2 cells (AID 1347091); note: potency is the fitted concentration of half-maximal effect
Summary of the method: as §1

[13] = qHTS of pediatric cancer cell lines to identify multiple opportunities for drug repurposing: Primary screen for A673 cells (AID 1347092); note: nearly all actives have a fitted effect of over 45% in size; note: potency is the fitted concentration of half-maximal effect
Summary of the method: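 A673 cells (500-1,000 cells/well) were treated 48 hours at 37 degrees C with compounds at 11-point (0.78 nM to 46 µM) or 8-point (0.59 nM to 46 µM) dilutions. Viability read by CellTiter-Glo luminescence; concentration-response curves fitted.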

[14] = biological target: T1, Tyrosine-protein phosphatase non-receptor type substrate 1 (Homo sapiens) + Leukocyte surface antigen CD47 (Homo sapiens) (UniProt P78324+Q08722); experiment: CD47-SIRPalpha protein protein interaction - LANCE assay qHTS validation (AID 1347057; active = well fitted curve in the direction sought with a large enough effect in the signal ratio, with a control signal flat, not every such curve was filed as active; the % refers to the signal ratio; note: series mostly up to about 38 µM)
Summary of the method: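 Inhibition of soluble CD47/SIRPalpha ectodomain association by titrated compounds, measured as 665/615 nm time-resolved FRET ratio after sequential 30 min room-temperature incubations.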

[15] = biological target: T1, Tyrosine-protein phosphatase non-receptor type substrate 1 (Homo sapiens) + Leukocyte surface antigen CD47 (Homo sapiens); experiment: CD47-SIRPalpha protein protein interaction - HTRF assay qHTS validation (AID 1347058; active = well fitted curve in the direction sought with a large enough effect in the signal ratio, not every such curve was filed as active; the % refers to the signal ratio; note: series mostly up to about 38 µM)
Summary of the method: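 Soluble extracellular domains (6His-CD47, Avi-tag-biotinylated SIRPalpha) in PBS pH 7.4 with 0.05% IGEPAL CA-630. Compounds were preincubated 30 min at RT with CD47 and anti-His-Eu, then SIRPalpha and SAV-XL665 were added. TR-FRET 665/615 ratio.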

[16] = biological target: T1, Tyrosine-protein phosphatase non-receptor type substrate 1 (Homo sapiens) + Leukocyte surface antigen CD47 (Homo sapiens); experiment: CD47-SIRPalpha protein protein interaction - Alpha assay qHTS validation (AID 1347059);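 note: bead proximity luminescence from CD47 binding SIRPalpha after compound preincubation with SIRPalpha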
Summary of the method: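 AlphaScreen signal between CD47-His (12.5 nM) and biotin-SIRPalpha (25 nM) soluble extracellular domains, bead-captured via Ni-NTA and streptavidin. Compounds, in 7-point titrations, met SIRPalpha 30 min before CD47; PBS pH 7.4 with 0.05% IGEPAL.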

Measured: Potency

T1 sequence (P78324 whole entry, looked up, the tested form may be a part): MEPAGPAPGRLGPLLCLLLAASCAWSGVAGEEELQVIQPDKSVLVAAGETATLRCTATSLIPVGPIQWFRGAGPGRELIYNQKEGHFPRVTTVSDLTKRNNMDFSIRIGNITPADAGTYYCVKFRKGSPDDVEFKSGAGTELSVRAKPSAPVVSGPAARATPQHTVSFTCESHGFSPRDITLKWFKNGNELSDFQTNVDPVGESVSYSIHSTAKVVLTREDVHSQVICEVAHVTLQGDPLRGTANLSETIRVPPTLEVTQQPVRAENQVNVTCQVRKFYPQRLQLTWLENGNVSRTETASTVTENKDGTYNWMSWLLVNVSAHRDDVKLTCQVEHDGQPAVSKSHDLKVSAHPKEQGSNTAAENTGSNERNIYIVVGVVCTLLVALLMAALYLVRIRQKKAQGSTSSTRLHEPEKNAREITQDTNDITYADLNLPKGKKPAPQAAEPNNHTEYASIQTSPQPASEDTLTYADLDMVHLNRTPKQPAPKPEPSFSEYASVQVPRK
T1 sequence (Q08722 whole entry, looked up, the tested form may be a part): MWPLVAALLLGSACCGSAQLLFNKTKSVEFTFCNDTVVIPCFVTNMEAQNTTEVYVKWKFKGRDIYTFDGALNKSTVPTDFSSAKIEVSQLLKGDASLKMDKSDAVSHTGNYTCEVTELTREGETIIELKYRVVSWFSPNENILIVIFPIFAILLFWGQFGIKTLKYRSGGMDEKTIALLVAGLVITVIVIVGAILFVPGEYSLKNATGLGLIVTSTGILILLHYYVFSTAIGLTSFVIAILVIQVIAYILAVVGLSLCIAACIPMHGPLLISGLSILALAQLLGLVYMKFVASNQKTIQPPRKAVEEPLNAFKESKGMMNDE

CCCCN(CCCC)CCC(O)c1cc2c(Cl)cc(Cl)cc2c2cc(C(F)(F)F)ccc12 (stereo unspecified)
inactive: [1] | [2] | [4] | [5] | [6] | [7]
active: [3] 11.9 µM and 33.2 µM

Cc1cc(C2CCCCC2)n(O)c(=O)c1
active: [8] 5.8 µM | [2] 10.6 µM | [3] 750 nM and 1.18 µM | [9] 3.09 µM | [4] 7.43 µM | [10] 21.1 µM | [6] 1.09 µM | [7] 11.9 µM and 20.9 µM
inactive and 6.62 µM (active): [1]
inactive: [5]

Clc1ccc(C(Cn2ccnc2)OCc2ccsc2Cl)c(Cl)c1 (stereo unspecified)
active: [8] 18.4 µM | [3] 2.66 µM | [9] 0.001 µM | [7] 11.9 µM
inactive: [1] | [2] | [5] | [6]

O=C1CCc2ccc(OCCCCN3CCN(c4cccc(Cl)c4Cl)CC3)cc2N1
active: [12] 18.8 µM
inactive: [8] | [11] | [2] | [13] | [3] | [9] | [4] | [5] | [6] | [7]

O=C(O)c1cc(=O)c2c(OCC(O)COc3cccc4oc(C(=O)O)cc(=O)c34)cccc2o1
inactive: [1] | [11] | [2] | [12] | [3] | [9] | [4] | [5] | [10] | [6] | [7]

COC(=O)C1=C(C)NC(C)=C(C(=O)OC(C)C)C1c1cccc2nonc12 (stereo unspecified)
inactive: [8] | [1] | [12] | [9] | [4] | [5] | [10]
active: [3] 2.64 µM

Cc1cccc(C)c1OCC(=O)N[C@@H](Cc1ccccc1)[C@@H](O)C[C@H](Cc1ccccc1)NC(=O)[C@H](C(C)C)N1CCCNC1=O
inactive: [1] | [11] | [2] | [5]
active: [13] 23.5 µM | [3] 29.6 µM | [7] 20.9 µM

Clc1ccc(C(Cn2ccnc2)OCc2ccc(Sc3ccccc3)cc2)c(Cl)c1 (stereo unspecified)
inactive: [1] | [2] | [12] | [9] | [4] | [5] | [6]

CCc1nc(N)nc(N)c1-c1ccc(Cl)cc1
active: [1] 9.35 µM | [11] 3.74 µM and 11.7 µM | [2] 5.31 µM and 18.7 µM | [12] 2.66 µM and 4.18 µM | [13] 10.6 µM and 14.8 µM | [3] 668 nM and 1.18 µM | [9] 6.92 µM | [4] 2.66 µM and 5.26 µM
inactive: [10] | [6] | [7]

CN(C)[C@@H](CCOc1cccc2ccccc12)c1ccccc1
active: [3] 23.5 µM | [10] 26.4 µM
inactive: [1] | [11] | [2] | [12] | [13] | [4] | [5] | [6] | [7]

COc1cc(C(C)=O)ccc1OCCCN1CCC(c2noc3cc(F)ccc23)CC1
inactive: [1] | [11] | [2] | [13] | [3] | [4] | [5] | [10] | [6] | [7]

CCCCC(CC)COC(=O)C(C#N)=C(c1ccccc1)c1ccccc1 (stereo unspecified)
active: [3] 16.8 µM and 7.43 µM
inactive and 23.5 µM (active): [1]
inactive: [11] | [2] | [12] | [13] | [9] | [4] | [5] | [10]

CN1CCC(=C2c3ccccc3CCc3sccc32)CC1
inactive: [1] | [2] | [12] | [4] | [5] | [10]
active: [3] 29.6 µM | [6] 13.6 µM

O=C(NOCC1CC1)c1ccc(F)c(F)c1Nc1ccc(I)cc1Cl
active: [8] 18.4 µM | [2] 21.1 µM and 11.8 µM | [12] 9.35 µM | [13] 10.6 µM and 9.35 µM | [3] 16.8 µM and 1.87 µM | [9] 24.6 µM and 21.7 µM | [4] 15 µM and 8.33 µM | [5] 18.7 µM | [10] 10.6 µM and 16.6 µM | [6] 19.4 µM | [7] 16.6 µM
inactive: [11]

C[C@@H](c1ncncc1F)[C@](O)(Cn1cncn1)c1ccc(F)cc1F
inactive: [1] | [14] | [15] | [16] | [11] | [12] | [9] | [4] | [5] | [6] | [7]

CCCS(=O)c1ccc2nc(NC(=O)OC)[nH]c2c1 (stereo unspecified)
inactive: [1] | [5] | [7]
active: [8] 20.9 µM and 13 µM | [2] 26.6 µM and 23.5 µM | [12] 21.1 µM and 18.7 µM | [3] 7.5 µM and 18.7 µM | [4] 10.5 µM | [10] 13.3 µM
